# Pol kappa inh: DNA polymerase kappa (human) inhibition. Q9UBT6. purified Pol kappa, fluorescent DNA synthesis assay, 10 min. Potency, µM (doses to about 107 µM), for inactives: at the top dose activity, negative = inhibition, usual class: inhibitors. actives 0.53% (n = 400,000). AID 588579; also: % is scaled to controls: 0 for no effect and ±100 for the full control effect
#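 Kinetic fluorescence readout at 0 and 10 min followed reaction start with substrate at 50 nM final. Beforehand, enzyme (10 nM Pol kappa) stood 15 min with compound at room temperature; buffer-only wells were negative controls.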
# Pol beta inh: inhibitors of human DNA polymerase beta. actives 1.3% (n = 340,000). P06746. Potency, µM (highest dose often 114 µM), for the others: at the top dose activity change, negative = inhibition, hits mostly inhibitors. Pol beta primer extension/strand displacement, fluorescence kinetic; also: % is scaled to controls: 0 for no effect and ±100 for the full control effect
#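 10 nM enzyme + cpd, 15 min RT; start with substrate 50 nM final; read 0 min and after 10 min RT. Corrected, normalized data; 4-parameter Hill curve fit.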
# TDP1 inh: TDP1 (human) enzyme inhibition; recombinant TDP1, AlphaScreen DNA substrate cleavage; Potency, µM (highest dose often 130 µM), for inactives: at the highest dose activity change, negative = inhibition, actives largely listed as inhibitors; actives 0.28% (n = 350,000); also: % is scaled to controls: 0 for no effect and ±100 for the full control effect; nearly all actives have a fitted effect of over 40% in size
#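 Compounds were preincubated with Tdp1 (1 nM final) for 15 min at room temperature before substrate (15 nM final) started a 5 min reaction; beads (10 ug/ml final) were then added for 10 min before AlphaScreen detection.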
# POLH inh: blocks human DNA polymerase eta activity; recombinant Pol eta, fluorescent DNA replication assay; Potency, µM (top dose mostly 114 µM), for the others: at the highest dose activity change, negative = inhibition, usual class: inhibitors; actives 1.2% (n = 390,000); AID 588591; also: % is scaled to controls: 0 for no effect and ±100 for the full control effect
#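 Pol eta (10 nM) was preincubated with compounds for 15 min at room temperature, after which fluorescent replication substrate (50 nM final) was added to start the reaction. Fluorescence was read kinetically at 0 and 10 min.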
# POLI inh: blocks human DNA polymerase iota activity. Q9UNA4. Pol iota fluorescent replication assay, 10 min. Potency, µM (series often up to 115 µM), for inactives: at the top dose activity, negative = inhibition, most hits filed as inhibitors. actives 1% (n = 390,000)
# Target sequence (Q9UNA4 whole entry, looked up): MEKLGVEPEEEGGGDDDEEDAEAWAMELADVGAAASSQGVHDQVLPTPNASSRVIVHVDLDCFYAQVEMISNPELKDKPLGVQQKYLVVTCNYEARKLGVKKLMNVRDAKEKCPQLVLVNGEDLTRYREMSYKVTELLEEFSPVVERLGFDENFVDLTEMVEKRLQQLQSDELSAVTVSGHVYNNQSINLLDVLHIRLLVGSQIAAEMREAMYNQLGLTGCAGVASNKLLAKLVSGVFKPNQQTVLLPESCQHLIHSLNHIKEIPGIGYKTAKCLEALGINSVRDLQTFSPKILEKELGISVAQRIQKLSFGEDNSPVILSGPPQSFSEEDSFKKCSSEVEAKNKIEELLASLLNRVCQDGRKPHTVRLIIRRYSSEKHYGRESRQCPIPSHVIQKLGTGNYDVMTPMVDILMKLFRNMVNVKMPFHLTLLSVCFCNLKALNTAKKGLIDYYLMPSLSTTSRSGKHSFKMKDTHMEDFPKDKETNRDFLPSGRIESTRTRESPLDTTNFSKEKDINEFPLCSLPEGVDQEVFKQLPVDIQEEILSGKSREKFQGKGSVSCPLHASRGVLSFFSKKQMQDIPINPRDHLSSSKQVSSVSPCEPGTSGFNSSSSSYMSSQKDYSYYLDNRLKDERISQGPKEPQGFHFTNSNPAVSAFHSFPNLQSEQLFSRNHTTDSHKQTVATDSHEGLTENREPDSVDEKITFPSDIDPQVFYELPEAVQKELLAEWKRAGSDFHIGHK
#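 Fluorescent replication assay read twice, at 0 min and 10 min after adding 50 nM (final) substrate. Enzyme (10 nM) and compounds were first incubated 15 min at room temperature; enzyme-free buffer wells were negative controls.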
# An asterisk follows results filed as active; ? = inconclusive; · = no result given; [ ] = dose if it differs, or a comment. Hits are enriched below; roughly 2.4% of the tested compounds scored in any of these assays. Calls follow the shape of the dose curve; as a rule, active = well fitted curve in the direction sought with a large enough effect; inconclusive = small, poorly fitted or top-dose-only effect, or another doubt; inactive = no such curve, though single readings can be large; an effect the other way counts as inactive or inconclusive. Potency is read from the fitted curve at half-maximal effect.
SMILES,Pol kappa inh,Pol beta inh,TDP1 inh,POLH inh,POLI inh
C=C(C)C1CCC2(C(=O)O)CCC3(C)C(CCC4C5(C)C(C=O)C(O)C(C)(C)C5CCC43C)C12 (stereo not drawn),-14.5%,0.3%,·,79.4µM*,-25.4%
O=C(c1cc(-c2ccco2)nc2ccccc12)N1CCN(Cc2ccccc2)CC1,-18.9%,·,1.7%[56.1 µM],?,?
CCc1ccc(NS(=O)(=O)c2ccc3[nH]cc(C(=O)NCCCOC(C)C)c(=O)c3c2)cc1,?,39.8µM*,·,?,?
CCOC(=O)c1c(NC(=O)CSc2nnc(C)s2)sc2c1CCN(C)C2,-27.5%,2.5%,-12.0%,?,11.2µM*
COc1cc(/C=C2\C(=O)ON=C2c2ccccc2)cc(OC)c1OC,1.3%,0.0%,-1.5%,-12.5%,11.7%
Cc1cc(/C=C/c2ccccc2)nc2ccccc12,-21.6%,·,·,·,8.2%
O=C(NNc1ccc(F)cc1F)c1cccs1,-4.2%,·,·,·,12.4%
CC(C)(C)c1cc(-c2csc(Nc3ccccc3)[n+]2Cc2ccc(C(=O)O)cc2)cc(C(C)(C)C)c1O,0.2%,-17.6%,6.0%,31.6µM*,?
Cc1cc(C(F)F)n2nc(C(=O)Nc3cc(Cl)ccc3C)nc2n1,-10.6%,-10.7%,2.1%,-23.5%,-0.5%
COc1ccc(CCNC(=O)c2ccc(N3CCCCS3(=O)=O)cc2)cc1OC,-34.8%,?,-7.5%,1.6%,79.4µM*
CCOc1ccc(NC(=O)CN(C)Cc2cc(=O)n3c(-c4ccccc4)csc3n2)cc1OCC,-11.0%,25.1µM*,8.3%,-3.2%,?
O=C(Nc1ccc2oc(-c3cc(Br)ccc3Cl)nc2c1)c1cc2ccccc2o1,-2.7%,2.82µM*,3.2%,?,53.0%
Cc1nc(-c2ccc(C(=O)Nc3cccc(Br)c3)cc2)cs1,-13.4%,31.6µM*,1.2%,-17.2%,?
Cc1cc(C)n(C(CC(=O)N2CCc3ccccc3C2)C(=O)O)n1 (stereo not drawn),?,?,6.2%,-3.2%,79.4µM*
O=C(O)c1cc(NS(=O)(=O)c2ccc(N3CCOCC3)c([N+](=O)[O-])c2)cc(C(=O)O)c1,-7.2%,-2.0%,-1.4%,3.7%,7.4%
CCCC[C@H](NC(=O)[C@@H]1CCCN1C(=O)[C@H]1CCCN1C(=O)[C@H](Cc1ccccc1)NC(=O)[C@@H](Cc1c[nH]c2ccccc12)NC(=O)[C@H](C)NC(=O)[C@H](CCCN=C(N)N)NC(=O)OC(C)(C)C)C(N)=O,-13.2%[60.1 µM],·,5.6%,·,·
CCOC(=O)C1=C(C)NC(=O)NC1c1ccc(C)o1 (stereo not drawn),?,3.6%,-4.9%,?,56.2µM*
COc1cc2nc(N3CCCN(C)CC3)nc(NC3CCOCC3)c2cc1OC,-4.9%,·,·,·,-4.9%
O=C(COC(=O)CNC(=O)c1ccc(-c2ccccc2)cc1)NCc1ccco1,-9.7%,8.91µM*,·,-21.9%,70.5%
C#CCOCCOCCOCCNc1nc(N2CCN(C(=O)Cn3cc(CCCN=C(N)N)nn3)CC2)nc(N2CCN(C(=O)[C@H](C)n3cc(CCCN=C(N)N)nn3)CC2)n1,?,39.8µM*,-1.3%,-14.6%,?
CCCCCCC[n+]1ccc(/C=C/c2c[nH]c3ccccc23)c2ccccc21,31.6µM*,·,·,·,?
CCOc1cc2c(C#N)c(N3CCCC3)nc(N)c2c(N)n1,-6.9%,·,·,-4.4%,21.4%
Cc1c2c(c(O)c3c(O)cccc13)C(=O)O[C@H]2C1C(N(C)C)C(O)=C(C(N)=O)C(=O)[C@H]1O (stereo partly drawn),0.474µM*,·,·,·,·
CCCn1c(=O)n(-c2ccccc2Cl)c(=O)c2sc3ccccc3c21,-2.1%,3.4%,-6.4%,-15.2%,45.5%
COc1ccc(CCC(C)N2CCC(Oc3ccc(C(=O)N4CCCC4)cc3)CC2)cc1 (stereo not drawn),-3.3%,-3.3%,4.9%,-13.3%,89.1µM*
SMILES,Pol kappa inh,Pol beta inh,TDP1 inh,POLH inh,POLI inh
CC(=O)N1c2ccccc2C(=O)C1N1CCN(c2cccc(Cl)c2)CC1 (stereo not drawn),-17.3%,0.6%,5.3%,-11.5%,11.8%
CN(C)/C=C/C(=O)/C=C/c1cn(-c2ncc(C(F)(F)F)cc2Cl)c2ccccc12,-20.8%,25.1µM*,2.8%,-16.9%,8.4%
Fc1ccc(CSc2nnc(-c3ccncc3)o2)cc1,0.2%,9.1%,2.7%,-13.9%,33.0%
COP1(=O)CC(O)C(O)C(COCc2ccccc2)O1 (stereo not drawn),-9.8%,·,7.4%,·,-20.8%
O=C(Nc1ncc([N+](=O)[O-])s1)c1ccccc1Br,?,?,7.7%,50.1µM*,28.2µM*
CCOC(=O)c1ccc(NC(=O)COc2ccc(-n3cnnn3)cc2)cc1,-15.7%,31.6µM*,-1.1%,?,?
CN(C)c1ccc(/C=C/N2C=CCc3c2ccc2ccccc32)cc1,50.1µM*,·,·,·,?
O=C(NNS(=O)(=O)c1cccc(Cl)c1)c1cc(-c2ccc(F)cc2)nc2ccccc12,-17.3%,50.1µM*,0.0%,?,?
O=c1c2cc3c(cc2n(Cc2ccc(F)cc2)c(=O)n1Cc1nc(-c2ccccc2)no1)OCO3,-2.7%,-1.1%,0.0%,1.6%,10.5%
COc1ccc(S(=O)(=O)Nc2ccc3c(c2)N(C(C)=O)CCC3)cc1F,-12.2%[60.1 µM],11.4%,6.2%,-11.0%,59.9%
CO/N=C(\C(=O)N[C@@H]1C(=O)N2C(C(=O)O)=C(COC(N)=O)CS[C@H]12)c1ccco1,?,?,?,2.51µM*,39.8µM*
N=c1c(C(=O)NCc2ccc(F)cc2)cc2c(=O)n3ccccc3nc2n1Cc1ccco1,?,?,2.7%,39.8µM*,17.8µM*
COc1ccc(NC(=O)CSc2nc(SC)ns2)cc1,0.8%,89.1µM*,·,-10.4%,7.5%
O=C(C[N+]12CN3CN(CN(C3)C1)C2)c1ccc(O)c(O)c1,3.16µM*,·,·,·,10µM*
Cc1ccc(C2C(C#N)=C(N)SC(N)=C2C#N)c(C)c1,-7.5%,-7.4%,-7.1%,9.0%,25.1µM*
C=CCNC(=S)NNC(=O)c1ccco1,-1.9%,7.2%,2.5%,-2.2%,42.9%
COCCNC(=O)c1ccccc1NC(=O)c1nsc2ccccc12,-4.9%[60.1 µM],-0.5%,2.7%,3.1%,-27.5%
CC(C)=CCc1c(O)ccc2c1OC(c1ccc(O)c(O)c1)CC2=O (stereo not drawn),-14.0%,?,2.6%,-15.1%,-29.6%
CCN(CC)S(=O)(=O)c1ccc(N=Nc2c(C)[nH]n(C(N)=S)c2=O)cc1,-3.4%,39.8µM*,8.7%,6.9%,23.6%
COc1ccc(NC(=O)N2CCc3nc(-c4ccc(OC)cc4C)c4c(c3C2)CO[C@@H](c2ccccc2)C4)cc1,·,·,7.4%[12.3 µM],·,·
COc1ccc(-n2c(=O)c3c4c(sc3n(Cc3ccccc3)c2=O)CCC4)c(OC)c1,-7.7%,-19.2%,5.9%,9.8%,-15.8%
Cc1cccc(-n2c(C)nnc2SCC(=O)NC(C)c2ccco2)c1 (stereo not drawn),-10.7%,·,·,·,?
O=C(NNc1nc2c(F)cccc2s1)c1cc(=O)c2ccccc2o1,-17.8%,?,·,?,22.4µM*
CCOc1ccc(NC(=O)/C=C\C(=O)N(c2ccc(C(C)C)cc2)C(C(=O)NCc2ccco2)c2ccc(F)cc2)cc1 (stereo not drawn),-14.1%[60.1 µM],-11.1%,2.6%,-12.6%,31.9%
CCOc1ccccc1NC(=O)Cn1nc(-c2ccco2)ccc1=O,-5.7%,-0.7%,·,2.5%,19.5%
